Test results reported in PubChem BioAssay.
For part of these data: Entries with a potency or affinity are not part of this list. Activity calls are given as the source filed them.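 Rule for the calls, unless noted: active = calcium signal cut by more than 3 SD below the full-agonist control yet still positive, in both repeats and the earlier primary screen; inactive = the rest.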

What was measured:
[1] = test system: TRPC4 beta (transient receptor potential cation channel C4), mouse; experiment: activators of mouse TRPC4 channel, confirmation, cell-based, Fluo4 calcium, HEK293 TRPC4beta/mu-opioid, duplicates, 10 µM (AID 2426;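 active = fluorescence ratio normalized to control raised more than 50% in primary screen plus both repeat runs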); conditions: Fluo4 calcium fluorescence, at 10 µM; active compounds read high
[2] = test system: transient receptor potential cation channel C4 beta (TRPC4), mouse; experiment: activators of mouse TRPC4 channel, confirmation, cell-based, second round, Fluo4, HEK293 TRPC4beta/mu-opioid, 1 µM (AID 2461;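 active = primary screen active and over 50% activation in each of two duplicate runs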); conditions: Fluo4 calcium fluorescence, at 1 µM; active compounds read high
[3] = test system: TRPC4 (transient receptor potential cation channel C4 beta), mouse; experiment: positive allosteric modulators of mouse TRPC4, confirmation, cell-based, second round, Fluo-4, HEK293 TRPC4beta/mu-opioid, 1 µM (AID 2554;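 active = primary screen hit whose fluorescence ratio, in both repeats, exceeds the weak agonist control mean by 3 SD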); conditions: DAMGO EC20, Fluo-4 calcium flux, at 1 µM; active compounds read high
[4] = test system: TRPC4 beta (transient receptor potential cation channel C4), mouse; experiment: positive allosteric modulators of mouse TRPC4, confirmation, cell-based, Fluo-4, HEK293 TRPC4beta/mu-opioid (AID 2555;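 active = primary screen hit whose calcium fluorescence ratio, in both repeats, exceeds the weak agonist control mean by 3 SD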); conditions: DAMGO EC20, Fluo-4 calcium flux, at 10 µM; active compounds read high
[5] = molecular target: Short transient receptor potential channel 4 (Mus musculus) (UniProt Q9QUQ5); experiment: inhibitors of mouse TRPC4 channel, confirmation, cell-based, Fluo4, HEK293 TRPC4beta/mu-opioid (AID 2636); conditions: DAMGO, Fluo4 calcium flux, at 10 µM; active compounds read high
Chain of Short transient receptor potential channel 4 (Mus musculus) (Q9QUQ5 whole entry, looked up): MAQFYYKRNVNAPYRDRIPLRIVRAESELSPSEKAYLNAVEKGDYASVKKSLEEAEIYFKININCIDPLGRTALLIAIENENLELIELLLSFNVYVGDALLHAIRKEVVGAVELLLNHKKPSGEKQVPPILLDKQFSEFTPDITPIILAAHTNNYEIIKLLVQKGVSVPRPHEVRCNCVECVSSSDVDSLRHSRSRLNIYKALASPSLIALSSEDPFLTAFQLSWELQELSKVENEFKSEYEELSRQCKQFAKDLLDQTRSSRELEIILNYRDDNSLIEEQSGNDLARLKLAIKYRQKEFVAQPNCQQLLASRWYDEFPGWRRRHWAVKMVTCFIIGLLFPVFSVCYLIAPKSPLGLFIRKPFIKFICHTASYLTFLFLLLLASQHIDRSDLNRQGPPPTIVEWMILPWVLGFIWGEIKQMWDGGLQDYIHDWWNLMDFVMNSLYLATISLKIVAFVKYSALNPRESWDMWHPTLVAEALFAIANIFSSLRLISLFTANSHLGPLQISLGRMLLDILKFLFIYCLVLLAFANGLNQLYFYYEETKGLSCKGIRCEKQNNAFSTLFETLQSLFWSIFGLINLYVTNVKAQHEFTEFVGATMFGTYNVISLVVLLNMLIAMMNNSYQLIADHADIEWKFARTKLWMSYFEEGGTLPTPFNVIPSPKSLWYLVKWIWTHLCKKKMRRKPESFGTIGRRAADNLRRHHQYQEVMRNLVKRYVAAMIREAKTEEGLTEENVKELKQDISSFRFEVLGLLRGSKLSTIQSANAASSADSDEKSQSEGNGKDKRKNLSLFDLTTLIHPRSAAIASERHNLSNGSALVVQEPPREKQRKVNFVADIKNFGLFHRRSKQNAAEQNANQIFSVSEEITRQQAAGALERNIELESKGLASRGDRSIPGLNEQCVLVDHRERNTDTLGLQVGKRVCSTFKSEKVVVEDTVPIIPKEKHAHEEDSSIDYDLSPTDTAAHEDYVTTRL

[6] = molecular target: Short transient receptor potential channel 4 (Mus musculus) (UniProt Q9QUQ5); experiment: inhibitors of mouse TRPC4 channel, confirmation, cell-based, second round, Fluo4, HEK293 TRPC4beta/mu-opioid, 1 µM (AID 2637;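 active = calcium signal ratio cut to more than 3 SD under the fully stimulated control mean yet still positive, in both repeats and the primary screen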); conditions: Fluo4 calcium flux, DAMGO, at 1 µM; active compounds read high
[7] = molecular target: Short transient receptor potential channel 4 (Mus musculus) (UniProt Q9QUQ5); experiment: mouse TRPC4 channel activators, dose response, cell-based, HEK293 TRPC4/mu-opioid, Fluo-4 calcium (AID 434937;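 active = primary screen activator hit with a dose response curve and TRPC4 channel activation at any tested dose; inactive = no activation, no dose response, or not a primary hit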)
[8] = molecular target: Short transient receptor potential channel 4 (Mus musculus) (UniProt Q9QUQ5); experiment: TRPC4 positive allosteric modulators, dose response, cell-based, HEK293 TRPC4/mu-opioid, Fluo-4 calcium, EC20 DAMGO (AID 434941;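 active = earlier screen potentiator hit that boosts the TRPC4 ion channel at some dose, with a dose response; inactive = no potentiation, no dose response, or not a prior hit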;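 note: calcium entry triggered by an EC20 dose of DAMGO at the co-expressed mu-opioid receptor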)
[9] = molecular target: Short transient receptor potential channel 4 (Mus musculus) (UniProt Q9QUQ5); experiment: mouse TRPC4 channel inhibitors, dose response, cell-based, HEK293 TRPC4/mu-opioid, Fluo-4 calcium (AID 434942;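 active = primary screen inhibitor hit that blocks the TRPC4 channel at some tested dose, yielding a dose curve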)
[10] = molecular target: Short transient receptor potential channel 6 (Mus musculus) (UniProt Q61143); experiment: inhibition of mouse TRPC6 channel, confirmation, selectivity assay for TRPC4 inhibitor project, cell-based, HEK293, membrane potential dye, duplicate (AID 434948;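 active = active in primary screen and both duplicates, each dropping signal beyond three positive-control SD with fluorescence still positive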); conditions: HEK293 TRPC6, membrane potential dye fluorescence, at 10 µM, stimulated with maximal-effect acetylcholine; active compounds read high
Chain of Short transient receptor potential channel 6 (Mus musculus) (Q61143 whole entry, looked up): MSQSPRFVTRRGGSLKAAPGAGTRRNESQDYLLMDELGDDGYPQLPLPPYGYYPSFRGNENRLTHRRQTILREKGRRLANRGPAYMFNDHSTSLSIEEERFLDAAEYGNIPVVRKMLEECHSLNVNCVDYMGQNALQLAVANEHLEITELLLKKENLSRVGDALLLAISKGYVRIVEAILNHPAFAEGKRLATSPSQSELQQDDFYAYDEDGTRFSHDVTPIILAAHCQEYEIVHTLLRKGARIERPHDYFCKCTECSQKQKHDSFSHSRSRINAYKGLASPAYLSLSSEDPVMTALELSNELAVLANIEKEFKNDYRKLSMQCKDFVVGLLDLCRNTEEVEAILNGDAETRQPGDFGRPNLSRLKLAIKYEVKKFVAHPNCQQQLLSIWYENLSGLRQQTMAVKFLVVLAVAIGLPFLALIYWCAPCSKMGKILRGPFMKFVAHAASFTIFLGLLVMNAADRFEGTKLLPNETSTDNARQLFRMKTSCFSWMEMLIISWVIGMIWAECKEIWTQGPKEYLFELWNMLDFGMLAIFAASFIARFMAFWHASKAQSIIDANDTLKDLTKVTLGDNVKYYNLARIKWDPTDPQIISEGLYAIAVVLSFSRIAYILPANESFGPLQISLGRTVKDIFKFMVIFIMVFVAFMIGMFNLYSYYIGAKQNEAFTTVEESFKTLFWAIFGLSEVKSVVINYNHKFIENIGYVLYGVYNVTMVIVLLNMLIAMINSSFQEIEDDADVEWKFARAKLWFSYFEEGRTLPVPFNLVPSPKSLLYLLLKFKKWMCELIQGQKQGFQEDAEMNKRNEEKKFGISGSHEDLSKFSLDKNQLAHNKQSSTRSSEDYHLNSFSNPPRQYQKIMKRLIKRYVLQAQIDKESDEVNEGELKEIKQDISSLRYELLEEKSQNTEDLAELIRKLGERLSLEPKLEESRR

[11] = molecular target: Short transient receptor potential channel 6 (Mus musculus) (UniProt Q61143); experiment: activation of mouse TRPC6 channel, confirmation, selectivity assay for TRPC4 activator project, cell-based, HEK293, membrane potential dye, duplicate (AID 434950;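 active = membrane potential signal rise above negative control mean plus 3 SD in both duplicates, also active in the earlier TRPC4 screen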;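 for activation: 0% = buffer only wells and 100% = acetylcholine maximal-effect wells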); conditions: HEK293 TRPC6, membrane potential fluorescence, at 10 µM; active compounds read high
[12] = molecular target: Short transient receptor potential channel 6 (Mus musculus) (UniProt Q61143); experiment: TRPC6 potentiation by TRPC4 potentiator hits, confirmation, selectivity assay for TRPC4 potentiator project, HEK293 cells, membrane potential dye, duplicate (AID 434952;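 active = compound raising the membrane signal above positive-control mean plus 3 SD in both repeats, and a primary screen hit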); conditions: HEK293 TRPC6, membrane potential dye fluorescence, at 10 µM, maximal acetylcholine added after compound; active compounds read high
[13] = molecular target: Short transient receptor potential channel 4 (Mus musculus) (UniProt Q9QUQ5); experiment: calcium flux activators in TRPC4/5HT1a cells, counter-screen for TRPC4 activator project, cell-based, second counter screen, HEK293 TRPC4/5HT1a, Fluo-4 (AID 434977;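 active = calcium signal rise above buffer-control mean plus 5 SD in both duplicates, and also a hit in the primary screen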;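 for activation: plate controls were assay buffer for no effect and maximal serotonin response for full effect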); conditions: Fluo-4 calcium flux, at 10 µM; active compounds read high
[14] = calcium flux inhibitors in TRPC4/5HT1a cells, confirmation, counter-screen for TRPC4 inhibitor project, cell-based, second counter screen, HEK293 TRPC4/5HT1a, Fluo-4 (AID 434978;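 active = primary screen active whose calcium signal fell more than 3 SD beyond the full-serotonin control mean in both duplicate plates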;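 note: serotonin given first at submaximal then at maximal dose after compound preincubation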); conditions: Fluo-4 calcium flux, at 10 µM, serotonin added to trigger calcium flux; active compounds read high
[15] = test system: TRPC4 (mouse), co-expressed with 5HT1a in HEK293; experiment: calcium flux potentiators in TRPC4/5HT1a cells, confirmation, counter-screen for TRPC4 potentiator project, cell-based, second counter screen, HEK293 TRPC4/5HT1a, Fluo-4 (AID 434979;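 active = signal rise over 3 SD above mean of control wells given weak agonist, in both repeats and first screen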); conditions: Fluo-4 calcium flux, at 10 µM, serotonin added at its EC20 dose; active compounds read high
[16] = calcium flux activation in mu-opioid HEK293 cells, confirmation, counter-screen for TRPC4 activator project, cell-based, HEK293 mu-opioid receptor line (AID 449723;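 active = hit in primary screen, with calcium signal over 5 SD above buffer well mean in both duplicates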;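 note: counter screen cells carry the mu-opioid receptor alone and lack TRPC4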); conditions: Fluo-4 calcium fluorescence, at 10 µM; active compounds read high
[17] = calcium flux enhancement in mu-opioid HEK293 cells, confirmation, counter-screen for TRPC4 allosteric potentiator project, cell-based, HEK293 mu-opioid receptor line (AID 449724;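 active = calcium signal rise more than 3 SD above the low-dose agonist control mean, in both duplicate plates and the primary screen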); conditions: Fluo-4 calcium flux, at 10 µM, compound added before EC20 DAMGO stimulus; active compounds read high

CCOc1ccc(CN(C)CC(=O)NNC(=O)c2ccc(Cl)cc2)cc1OC
inactive: outcome [1] | outcome [2] | outcome [5] | outcome [6] | outcome [7] | outcome [8] | outcome [9] | outcome [10] | outcome [11] | outcome [12] | outcome [13] | outcome [14] | outcome [16] | outcome [17]
active: potentiation [3] 41% | potentiation [4] 22% | potentiation [15] 11%

CCCC1=C(C(=O)OCC)C(c2cc(Cl)cc(OC)c2OCC(=O)OCC)NC(=O)N1 (stereo not given)
inactive: outcome [1] | outcome [2] | outcome [3] | outcome [5] | outcome [6] | outcome [7] | outcome [8] | outcome [9] | outcome [10] | outcome [11] | outcome [12] | outcome [13] | outcome [14] | outcome [16] | outcome [17]
active: potentiation [4] 22% | potentiation [15] 5.72%

C=CCc1cc(Cl)ccc1OCCCn1ccnc1
inactive: outcome [1] | outcome [2] | outcome [4] | outcome [5] | outcome [6] | outcome [7] | outcome [8] | outcome [9] | outcome [10] | outcome [11] | outcome [12] | outcome [13] | outcome [14] | outcome [15] | outcome [16] | outcome [17]
active: potentiation [3] 9%

Cc1ccc(NC(=O)Nc2cccc([N+](=O)[O-])c2)nc1
active: potentiation [3] 12% | potentiation [15] 24.5%
inactive: outcome [1] | outcome [2] | outcome [4] | outcome [5] | outcome [6] | outcome [7] | outcome [8] | outcome [9] | outcome [10] | outcome [11] | outcome [12] | outcome [13] | outcome [14] | outcome [16] | outcome [17]

O=C(Nc1ccc(F)cc1)Nc1cc(S(=O)(=O)N2CCOCC2)ccc1N1CCCC1
inactive: outcome [1] | outcome [2] | outcome [3] | outcome [5] | outcome [6] | outcome [7] | outcome [8] | outcome [9] | outcome [10] | outcome [11] | outcome [12] | outcome [13] | outcome [14] | outcome [16] | outcome [17]
active: potentiation [4] 53% | potentiation [15] 33%

O=C(Cc1cccs1)Nc1nc(-c2ccc(F)cc2F)cs1
active: potentiation [3] 24% | potentiation [4] 65% | potentiation [15] 91.9%
inactive: outcome [1] | outcome [2] | outcome [5] | outcome [6] | outcome [7] | outcome [8] | outcome [9] | outcome [10] | outcome [11] | outcome [12] | outcome [13] | outcome [14] | outcome [16] | outcome [17]

O=C(C1=C[C@H](c2ccc(C(F)(F)F)cc2)C[C@H](OCCCCO)O1)N1CCN(Cc2ccccc2)CC1
inactive: outcome [1] | outcome [2] | outcome [3] | outcome [4] | outcome [5] | outcome [6] | outcome [7] | outcome [8] | outcome [9] | outcome [10] | outcome [12] | outcome [13] | outcome [14] | outcome [15] | outcome [16] | outcome [17]
active: activation [11] 35%

CC(C)Cc1nc(N2CCN(C(=O)C(C)C)CC2)c(C#N)c2c1CCC2
inactive: outcome [1] | outcome [2] | outcome [3] | outcome [5] | outcome [6] | outcome [7] | outcome [8] | outcome [9] | outcome [10] | outcome [11] | outcome [12] | outcome [13] | outcome [14] | outcome [15] | outcome [16] | outcome [17]
active: potentiation [4] 33%

CCOCCCn1cnc2c(c1=O)c1nc3ccccc3nc1n2-c1ccc(C)cc1
inactive: outcome [1] | outcome [2] | outcome [3] | outcome [4] | outcome [5] | outcome [6] | outcome [7] | outcome [8] | outcome [9] | outcome [10] | outcome [11] | outcome [12] | outcome [13] | outcome [14] | outcome [15] | outcome [16] | outcome [17]

CCOC(=O)c1cn(Cc2ccccc2)c(C(=O)OC(C)(C)C)c1O
active: activation [13] 54.1% | activation [16] 21.1%
inactive: outcome [1] | outcome [2] | outcome [3] | outcome [4] | outcome [5] | outcome [6] | outcome [7] | outcome [8] | outcome [9] | outcome [10] | outcome [11] | outcome [12] | outcome [14] | outcome [15] | outcome [17]

CCN(CC)CCNC(=O)c1cc2c(-c3cccc(OC)c3)nn(C)c2s1
active: potentiation [15] 20.8%
inactive: outcome [1] | outcome [2] | outcome [3] | outcome [4] | outcome [5] | outcome [6] | outcome [7] | outcome [8] | outcome [9] | outcome [10] | outcome [11] | outcome [12] | outcome [13] | outcome [14] | outcome [16] | outcome [17]

N=c1c2c3c(sc2ncn1Cc1ccccc1)CCCC3
inactive: outcome [1] | outcome [2] | outcome [3] | outcome [4] | outcome [5] | outcome [6] | outcome [7] | outcome [8] | outcome [9] | outcome [10] | outcome [11] | outcome [12] | outcome [13] | outcome [14] | outcome [15] | outcome [16] | outcome [17]

Cc1cc2cc(CN(Cc3cccs3)C(=S)NCc3ccco3)c(=O)[nH]c2cc1C
inactive: outcome [1] | outcome [2] | outcome [3] | outcome [4] | outcome [5] | outcome [6] | outcome [7] | outcome [8] | outcome [9] | outcome [10] | outcome [11] | outcome [12] | outcome [13] | outcome [14] | outcome [15] | outcome [16] | outcome [17]

O=C(C1=C[C@H](c2ccc(C(F)(F)F)cc2)C[C@H](OCCCCO)O1)N1CCOCC1
inactive: outcome [1] | outcome [2] | outcome [3] | outcome [4] | outcome [5] | outcome [6] | outcome [7] | outcome [8] | outcome [9] | outcome [10] | outcome [12] | outcome [13] | outcome [14] | outcome [15] | outcome [16] | outcome [17]
active: activation [11] 27.5%

CCCCCOc1ccc2oc(=O)c3c(c2c1)CCCN3C(=O)CN1CCCC(C(=O)OCC)C1 (stereo not given)
inactive: outcome [1] | outcome [2] | outcome [3] | outcome [4] | outcome [5] | outcome [6] | outcome [7] | outcome [8] | outcome [9] | outcome [10] | outcome [11] | outcome [12] | outcome [13] | outcome [14] | outcome [16] | outcome [17]
active: potentiation [15] 7.34%
